Rows were chosen to be rich in hits. Some 3.2% of all compounds tested hit in one or more screens of this group.
p53ts 39C tox: kills p53ts cells at the nonpermissive temperature | H1299-p53A138V viability at 39C, ATP luminescence, 24 h | Potency, µM (top dose mostly 46.1 µM), for the others: at the highest dose activity change, negative = cell killing, most hits filed as cytotoxic | 130,000 tested, 1.5% active; note: potency is the fitted concentration of half-maximal effect; % is set by controls: 0 for no effect and ±100 for the full control effect; nearly all actives have a fitted effect of over 55% in size
Tau filament bind: binders of human tau filaments; Potency, µM (doses to about 57.1 µM), for inactives: at the top dose activity change, negative = inhibition; 71,000 tested, 2% active; AID 596; recombinant tau filaments, thioflavin S fluorescence, 15 h; filaments grown with octadecylsulfate alongside compound; P10636;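 note: potency is the fitted concentration of half-maximal effect; % is set by controls: 0 for no effect and ±100 for the full control effect; actives lower thioflavin S fluorescence by blocking filaments or displacing dye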
Target sequence (P10636 whole entry, looked up): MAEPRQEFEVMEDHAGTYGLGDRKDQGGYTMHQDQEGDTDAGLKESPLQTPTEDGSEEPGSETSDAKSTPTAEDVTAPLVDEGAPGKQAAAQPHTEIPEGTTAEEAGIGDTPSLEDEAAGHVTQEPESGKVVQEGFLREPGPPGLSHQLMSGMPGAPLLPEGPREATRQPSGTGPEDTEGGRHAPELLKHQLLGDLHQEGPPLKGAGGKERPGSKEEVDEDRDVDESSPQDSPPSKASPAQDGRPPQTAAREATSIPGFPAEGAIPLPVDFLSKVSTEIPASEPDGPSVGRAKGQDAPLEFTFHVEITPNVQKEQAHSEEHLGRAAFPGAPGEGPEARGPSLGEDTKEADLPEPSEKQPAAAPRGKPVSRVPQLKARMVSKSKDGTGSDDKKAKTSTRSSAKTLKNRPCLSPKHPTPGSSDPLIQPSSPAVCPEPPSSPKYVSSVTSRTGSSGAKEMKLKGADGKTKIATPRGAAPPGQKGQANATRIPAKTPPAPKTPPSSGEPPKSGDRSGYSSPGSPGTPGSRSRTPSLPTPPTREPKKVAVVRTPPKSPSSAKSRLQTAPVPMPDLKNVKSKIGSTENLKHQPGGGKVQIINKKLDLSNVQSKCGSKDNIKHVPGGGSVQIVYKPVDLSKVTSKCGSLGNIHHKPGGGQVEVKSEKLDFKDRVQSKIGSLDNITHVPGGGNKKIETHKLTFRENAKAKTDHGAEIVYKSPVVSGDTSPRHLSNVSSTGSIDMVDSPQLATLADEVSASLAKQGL
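Assay mix: 1 uM His-tagged tau, 30 uM sodium octadecylsulfate, thioflavine S dye in HEPES/NaCl/DTT buffer. Compound is added prior to the inducer. Fluorescence after 15 h at 37 C.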
p53ts 32C kill: p53ts cell cytotoxicity, permissive temperature; H1299-p53A138V at 32C, ATP luminescence viability, 24 h; Potency, µM (top dose mostly 46.1 µM), inactives show at the top dose activity change, negative = cytotoxicity, hits mostly cytotoxic; 130,000 tested, 0.93% active; AID 924;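 note: potency is the fitted concentration of half-maximal effect; 0% = DMSO and -100% = full killing by reference compound; nearly all actives have a fitted effect of over 55% in size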
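Viability by ATPlite luminescence after 24 h compound treatment (up to 46 uM) at the permissive 32C. Cells are H1299 carrying p53 A138V. Scale runs from DMSO basal to 100 uM tamoxifen as full kill; AC50 from Hill fits.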
Pol III holo inh: inhibitors of bacterial DNA polymerase III holoenzyme; 71,000 tested, 0.25% active; reconstituted DNA polymerase III holoenzyme replication, biochemical; Potency, µM (highest dose often 57.1 µM), for the others: at the highest dose activity change, negative = inhibition; note: potency is the fitted concentration of half-maximal effect; % is set by controls: 0 for no effect and ±100 for the full control effect
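Reconstituted *E. coli* holoenzyme (0.35 nM Pol III, 1 nM beta, 154 nM SSB, 2 nM primase) was preincubated with compound for 15 min at RT. Synthesis on 1.4 nM ssM13Gori ran 35 min, then was stopped with PicoGreen/EDTA and read as dsDNA fluorescence.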
ERK AVP inh: vasopressin-driven ERK pathway inhibition | HEK293-V1b, vasopressin-stimulated pERK AlphaScreen | Potency, µM (titrated, usually from 57.5 µM), for inactives: at the top dose activity, negative = inhibition, usual class: inhibitors | 72,000 tested, 0.99% active | AID 995; note: potency is the fitted concentration of half-maximal effect; % is set by controls: 0 for no effect and ±100 for the full control effect; nearly all actives have a fitted effect of over 55% in size
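HEK293 cells stably expressing V1b receptor, preincubated 30 min at 37 °C with compound, then stimulated 5 min with 25 nM vasopressin. Phospho-ERK by AlphaScreen SureFire after 5 h RT; normalized to DMSO and vasopressin; AC50 by Hill fit.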
TsaE inh: inhibitors of E. coli YjeE (TsaE); P0AF67; purified YjeE enzyme, qHTS inhibition assay; Potency, µM; 71,000 tested, 0.05% active; AID 605
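Fluorescence polarization of a BODIPY Texas Red–ADP probe (2 uM) bound to purified YjeE (10 uM) was read after 15 min room-temperature incubation with compounds. Loss of polarization marks inhibitors; ADP serves as titrated control.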
* hit, by the source's call; i = inactive; ? = inconclusive; nt = no result given; ! = a repeat was not active; [ ] = remark or other dose. Calls come from the whole dose curve; as a rule, active = well fitted curve in the direction sought with a large enough effect; inconclusive = small, poorly fitted or top-dose-only effect, or another doubt; inactive = no such curve, though single readings can be large; an effect the other way counts as inactive or inconclusive.

SMILES	p53ts 39C tox	Tau filament bind	p53ts 32C kill	Pol III holo inh	ERK AVP inh	TsaE inh
CC(C)COc1ccc(-c2nnc(-c3ccco3)o2)cc1	?	27.0%	?	-0.4%	12.8%	i
CC1(C)CC(=O)C2=C(C1)NC(SCC(=O)Nc1ccccc1)=C(C#N)C2c1ccco1 (stereo not given)	4.6%	12.6µM*	2.2%	5.9%	-9.8%	i
Cc1ccc(Cc2cn3cc(-c4ccc(F)cc4)nc3s2)cc1	7.94µM*	nt	?	nt	nt	nt
COC(=O)C1C(=O)c2c([nH]c(C(=O)OC3CCCC3C)c2C)CC1C (stereo not given)	-28.3%	22.5%	?	-4.6%	31.6µM*	i
N#Cc1cc2nc(O)c(O)nc2cc1[N+](=O)[O-]	-7.4%	39.8µM*!	8.9%	-4.5%	7.5%	i
O=C(COc1ccccc1F)NC1CC(=O)N(c2ccc3c(c2)OCCO3)C1 (stereo not given)	-11.7%	nt	-5.2%	nt	nt	nt
COc1ccc(NC(=O)CCCS(=O)(=O)c2nc(-c3ccc(OC)c(OC)c3)cc(C(F)(F)F)n2)cc1OC	2.51µM*	nt	?	nt	nt	nt
N#C/C(=C\c1ccc(Cl)cc1)c1nc2ccccc2[nH]1	0.5%	nt	0.3%	nt	nt	nt
CCc1ccc(NC(=O)C2CCN(c3nn4cc(-c5ccc(OC)cc5)nc4s3)CC2)cc1	nt	nt	-4.1%	nt	nt	nt
CC1(c2ccc(Cl)cc2)CC(C)(C)N(C(=O)c2cccc(F)c2)c2ccccc21 (stereo not given)	-18.0%	nt	3.1%	nt	nt	nt
Cc1cc(NC(=O)c2ccccc2)sc1C	?	-10.2%	?	-14.2%	3.6%	i
Cc1nnc(SCc2cnc(-c3ccc(C(C)C)cc3)s2)n1C	2µM*	9.6%	1.58µM*	-3.5%	28.0%	i
Cc1cc(C)cc(NC(=O)Cn2cc(C(=O)C3CCCCC3)c3ccccc32)c1	10µM*	nt	?	nt	nt	nt
Cc1ccc(CNC(=O)c2cccc(Nc3nc4ccccc4n4nnnc34)c2)cc1	6.31µM*	nt	?	nt	nt	nt
O=C(/C=C\Nc1ccccn1)c1ccccc1	?	26.2%	10µM*	2.9%	2.8%	i
O=C1CC(=O)N(Cc2ccco2)C(=O)N1	1.3%	13.3%	2.8%	15.8µM*	-10.1%	i
CCN(c1ccccc1)C(CNS(=O)(=O)c1ccccc1)c1ccccc1 (stereo not given)	?	nt	22.7%	nt	nt	nt
C=Cc1c(C)c2cc3[nH]c(cc4nc(cc5nc(cc1[nH]2)C(C)=C5CCC(=O)O)C(CCC(=O)O)=C4C)c(C)c3C=C	-7.0%	5.01µM*	-10.4%	-16.6%	407.7%	?
COc1ccc(OCC(O)Cn2c(=N)n(CCN3CCCCC3)c3ccccc32)cc1 (stereo not given)	12.6µM*!	18.3%	-28.0%	-5.2%	13.6%	i
Cc1cccc(Cn2c(=O)n(-c3cc(C)cc(C)c3)c(=O)c3oc4ccccc4c32)c1	0.0%	nt	12.1%	nt	nt	nt
Cc1cc(N2CCCCC2)n2ncc(-c3ccccc3)c2n1	?	-9.6%	12.6µM*	0.9%	66.3%	i
COc1cccc(Cn2c(=O)c(-c3ccc(F)cc3)nc3cncnc32)c1	-20.6%	?	-27.4%	-0.2%	?	i
Cc1cc(NC(=O)CCS(=O)(=O)c2nc(-c3ccccc3)cc(C(F)(F)F)n2)no1	?	-25.6%	?	-0.5%	72.2%	i
O=C(CSc1c2c(nc3ccc(Cl)cc13)CCCC2)N1CCN(C(=O)c2ccco2)CC1	6.31µM*	i	?	-0.6%	-25.9%	i
COc1ccc(F)cc1S(=O)(=O)Nc1ccccc1C(=O)O	1.0%	nt	0.9%	nt	nt	nt
SMILES	p53ts 39C tox	Tau filament bind	p53ts 32C kill	Pol III holo inh	ERK AVP inh	TsaE inh
CCn1c2ccccc2c2nnc(N3CCN(c4ccc(F)cc4)CC3)nc21	-1.4%	nt	1.8%	nt	nt	nt
Cc1cccc(N2CCN(C(=O)C3CCCN(S(=O)(=O)c4ccc5c(c4)oc(=O)n5C)C3)CC2)c1C (stereo not given)	-2.6%	nt	2.5%	nt	nt	nt
Cc1ccc(OCCCSc2nc(-c3ccc(C(C)(C)C)cc3)nc3cc(=O)[nH]n23)cc1C	20µM*	nt	?	nt	nt	nt
Cc1ccc(OCC(O)Cn2c(=N)n(CCN3CCCCC3)c3ccccc32)cc1 (stereo not given)	12.6µM*	340.8%	-11.8%	-5.4%	-26.1%	i
COc1ccc(NC(=O)CCS(=O)(=O)c2nc(-c3ccc4c(c3)OCO4)cc(C(F)(F)F)n2)cc1	-113.6%	nt	?	nt	nt	nt
COc1ccc(Br)cc1CNC(=O)CCCn1c(=O)c2cccn2c2ccccc21	?	nt	-12.9%	nt	nt	nt
CC(C)=CCc1c(O)cc(O)c2c1O[C@H](c1ccccc1)CC2=O	5.9%	39.8µM*	12.4%	-2.0%	20.3%	i
COc1ccc(C(=O)N2CCC3(CCCN(C)C3)CC2)cc1	-2.6%	-1.3%	-18.7%	11.0%	-3.7%	i
CCCCOc1cccc(C(=O)Nc2ccc(N3CCN(CC)CC3)cc2)c1	-0.6%	20µM*	-2.6%	-5.5%	-21.5%	i
COc1ccc(CNC(=O)c2cc(-c3ccc(OC)c(OC)c3)nc3n[nH]c(-c4ccc(C)cc4)c23)cc1	-19.7%	nt	3.0%	nt	nt	nt
CCCCCn1c(=N)n(CC(O)COc2ccccc2OC)c2ccccc21 (stereo not given)	20µM*	i	?	-12.6%	12.6µM*	i
O=C(O)CNCC1COc2ccccc2O1 (stereo not given)	-4.3%	-6.2%	-5.5%	2.9%	14.1%	i
CCCCCCC1=Cc2cc(OC)c(OC)cc2C(C2(C(=O)OCC)CCCC2=O)O1 (stereo not given)	2.8%[9.22 µM]	nt	9.1%[9.22 µM]	nt	23.2%[11.5 µM]	nt
O=C(/C(C=Nc1ccc(Br)cc1)=C(/O)c1ccco1)C(F)(F)F	11.2µM*	nt	11.2µM*	nt	nt	nt
CCCOc1ccc(-c2nc3ccccc3c(=O)o2)cc1	5.01µM*	nt	10µM*	nt	nt	nt
Cc1ccccc1C(=O)NCc1ccc2c(c1)CCN2C(=O)c1ccccc1	0.9%	nt	-6.5%	nt	nt	nt
CCc1ccc(CNc2ccc(N3CCN(C(C)=O)CC3)cc2)cc1	-8.4%	12.6µM*	-8.6%	5.2%	?	i
CC(C)CC(/C(O)=C(\C#N)c1nc2ccccc2[nH]1)N1C(=O)c2ccccc2C1=O (stereo not given)	28.9%	12.6µM*	17.1%	-2.7%	?	i
CCOc1ccc(-c2[nH]ncc2Oc2cccc(OC)c2)c(O)c1	15.8µM*	?	-23.3%	-1.3%	?	i
O=C(Nc1ccc(F)c(Cl)c1)C1CCN(S(=O)(=O)c2ccc3c(c2)CCCN3C(=O)C2CCC2)CC1	-11.2%	nt	-1.3%	nt	nt	nt
Cc1ccc(C)c(NS(=O)(=O)c2c(C)ccc3nsnc23)c1	7.6%	12.6µM*	5.9%	-2.5%	-7.8%	i
COc1ccc(N2CCN(C(=O)C(C)n3nc(C)c4sc5ccccc5c4c3=O)CC2)cc1 (stereo not given)	10µM*	nt	10µM*	nt	nt	nt
O=C(Cn1cc(SCc2ccc(F)cc2)c2ccccc21)N1CCCC1	-26.1%	nt	1.1%	nt	nt	nt

Screens as filed in PubChem BioAssay.
